Screening results from PubChem BioAssay.
IkB signaling = suppresses IkB signaling in ABC-DLBCL reporter cells; ABC-DLBCL IkBa-CBG/CBR dual luciferase ratio, 4 h; response scale: scaled: untreated 0%, proteasome inhibitor 100%; 110,000 tested, 0.04% active; Potency, µM (titrated, usually from 57.1 µM); active means well fitted curve in the direction sought with a large enough effect in the signal ratio, not every such curve was filed as active; inconclusive means small, poorly fitted or top-dose-only effect, or a change in a side signal; the % refers to the signal ratio;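 further: the direction sought is a rising ratio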
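Curves were fitted separately to fusion (green), unfused (red) and ratio luminescence, then classed by r2, magnitude and activity. Cells: OCI-Ly3, 4 h compound plus doxycycline at 37C; 10 uM MG-132 defined full response.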
p53ts 39C tox = kills p53ts cells at the nonpermissive temperature; Potency, µM (top dose mostly 46.1 µM), usual class: cytotoxic; 130,000 tested, 1.5% active; AID 902; H1299-p53A138V viability at 39C, ATP luminescence, 24 h; further: nearly all actives have a fitted effect of over 55% in size
p53ts 32C kill = cytotoxicity in p53ts cells at permissive temperature. H1299-p53A138V at 32C, ATP luminescence viability, 24 h. Potency, µM (series often up to 46.1 µM), hits mostly cytotoxic. 130,000 tested, 0.93% active. AID 924; further: nearly all actives have a fitted effect of over 55% in size
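Viability by ATPlite luminescence after 24 h compound treatment (up to 46 uM) at the permissive 32C. Cells are H1299 carrying p53 A138V. Scale runs from DMSO basal to 100 uM tamoxifen as full kill; AC50 from Hill fits.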
Peg3 imprint = genomic imprint erasure induction; mouse ES Peg3-LacZ reporter, beta-gal luminescence, 40 h; Potency, µM (series often up to 60.7 µM), actives largely listed as activators; 110,000 tested, 0.02% active
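Imprint erasure is scored as LacZ activity from the silenced maternal Peg3 allele in feeder-free female ES cells cultured 40 h with LIF. Luminescence is normalized to in-plate negative controls and fitted to the Hill equation.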
Large screens that a line does not name were inactive. Most compounds without a hit are left out; they make up all but 1.7% or so of the library. Unless noted, the call rests on the fitted dose curve; in most records, active means well fitted curve in the direction sought with a large enough effect; inconclusive means small, poorly fitted or top-dose-only effect, or another doubt; inactive means no such curve, though single readings can be large; an effect the other way counts as inactive or inconclusive.

CNC1=C(Cl)C(=O)c2ccncc2C1=O	p53ts 39C tox 3.98µM, p53ts 32C kill 1.58µM (no result: IkB signaling)
CCOc1ccc(NC(=O)CN2CCCN(Cc3cc(C)ccc3C)S2(=O)=O)cc1	IkB signaling inconclusive
CCOC(=O)CSc1nc2cc(OC)c(OC)cc2c2nc(-c3ccccc3)nn12	none
COC(=O)C/C=C\[C@H](C)[C@H](CO)NS(=O)(=O)c1ccc(C)cc1	none (no result: IkB signaling, Peg3 imprint)
CNC1=C(Br)C(=O)c2ccncc2C1=O	p53ts 39C tox 2µM, p53ts 32C kill 0.794µM (no result: IkB signaling)
CCC(C)S(=O)(=O)c1oc(-c2ccc(F)cc2)nc1S(=O)(=O)c1ccc(F)cc1 (centres undefined)	IkB signaling inconclusive, p53ts 39C tox 3.2µM, p53ts 32C kill 4µM
Cc1ccccc1NC(=O)c1ccc(Cl)c(S(=O)(=O)N2CCCCCC2)c1	IkB signaling inconclusive, p53ts 32C kill inconclusive
CCCCC(=O)Nc1c(C(=O)N2CCN(c3ccccc3)CC2)oc2ccccc12	IkB signaling inconclusive, p53ts 39C tox 16µM
Cc1c(C(=O)Nc2ccc(C(C)C)cc2)sc2nc[nH]c(=O)c12	p53ts 39C tox inconclusive
COc1ccc(N=c2oc3cc(O)ccc3cc2C(=O)NCC2CCCO2)cc1 (centres undefined)	IkB signaling inconclusive (no result: Peg3 imprint)
CCOc1ccc(S(=O)(=O)Nc2ccc(O)c(Sc3ncn[nH]3)c2)cc1	none (no result: IkB signaling, Peg3 imprint)
Cc1ccc(-n2ncc3c(N4CCCCCC4)ncnc32)cc1C	IkB signaling inconclusive, p53ts 39C tox inconclusive, p53ts 32C kill 10µM
Cc1ccc(C)c(NC(=O)c2nc(S(=O)(=O)Cc3ccc(F)cc3)ncc2Cl)c1	IkB signaling inconclusive, p53ts 39C tox 3.98µM, p53ts 32C kill inconclusive
Cc1cccc(N2CCN(c3ncnc4c3cnn4-c3ccc(Cl)cc3)CC2C)c1 (centres undefined)	IkB signaling inconclusive, p53ts 39C tox 15.8µM, p53ts 32C kill inconclusive
Cc1ccc(Cn2c(SCC(=O)NCc3ccccc3)nc3ccsc3c2=O)cc1	p53ts 39C tox 16µM
CCC(=O)N1CCc2cc(S(=O)(=O)CCC(=O)Nc3ccc(Cl)c(C(F)(F)F)c3)ccc21	IkB signaling inconclusive
CCN(CC)C(=O)c1sc2c(c1C)c(=O)n(CCc1ccccc1)c(=O)n2Cc1ccc(C)cc1	none
O=S(=O)(c1ccccc1)c1nc(-c2ccc(F)cc2)oc1N1CCCCCC1	IkB signaling inconclusive
Cc1ccc(C(=O)Nc2ccc(F)cc2)cc1S(=O)(=O)N1CCOCC1	IkB signaling inconclusive
CCCC(=O)N1CCN(c2ccc(NC(=O)c3cc4ccccc4o3)cc2Cl)CC1	IkB signaling inconclusive, p53ts 39C tox 15.8µM, p53ts 32C kill inconclusive
O=C(O)c1cccc(NC(=O)c2cccc(S(=O)(=O)N3CCCCC3)c2)c1	none
CCn1nnc(NC(=O)c2cccnc2)n1	none
CCCSc1oc(-c2cccs2)nc1S(=O)(=O)c1ccc(C)cc1	IkB signaling inconclusive
COc1ccc(CNC(=O)c2sc3nc4n(c(=O)c3c2C)CCC4)cc1	none
CCn1nnc(NC(=O)c2ccc(C(C)(C)C)cc2)n1	p53ts 39C tox 5µM, p53ts 32C kill 2.5µM (no result: Peg3 imprint)
COc1ccc(CNC(=O)c2nc(S(=O)(=O)Cc3ccccc3)ncc2Cl)cc1	IkB signaling inconclusive, p53ts 39C tox 5.01µM, p53ts 32C kill 20µM
c1ccc(CNc2nc3c(-c4ccccc4)nnn3c3ccccc23)cc1	IkB signaling inconclusive
Cc1ccc(CNC(=O)c2nc(SCc3ccccc3C)ncc2Cl)cc1	IkB signaling inconclusive
Cc1ccc(-n2ncc3c(N4CCN(c5ccc(F)cc5)CC4)ncnc32)cc1	IkB signaling inconclusive
Cc1ccc2scc(N3CCC(C)CC3)c(=O)c2c1	p53ts 39C tox inconclusive, p53ts 32C kill inconclusive
CCCn1c(/C=C/c2ccccc2)nc2ccccc21	p53ts 39C tox 10µM, p53ts 32C kill 12.6µM
CC1CCCN(c2ncnc3c2cnn3-c2ccc(F)cc2)C1 (centres undefined)	p53ts 39C tox 2µM, p53ts 32C kill 2µM
CCOC(=O)c1ccc(NC(=O)c2c(NCc3cccs3)sc3c2CCCCC3)cc1	none
COc1ccc(NC(=O)C(=O)NCC(c2cccnc2)N2CCc3ccccc3C2)cc1 (centres undefined)	p53ts 39C tox 10µM, p53ts 32C kill inconclusive
